# Test results: PubChem BioAssay AID1745845 (National Center for Advancing Translational Sciences (NCATS), 2022)
# Out of some 360,000 compounds screened, about 2,600 (0.72%) were called active. Not shown: some 5% with an inconclusive outcome. Shown is part of a subset that was picked to be rich in actives. Where a call stands in place of a potency, no number is given. Values without a mark were called inactive. Calls follow the shape of the dose curve; as a rule, active = well fitted inhibition curve with a large enough effect; inconclusive = small, poorly fitted or top-dose-only effect; inactive = no such curve, though single readings can be large or run the other way.
# Test: Primary qHTS for Inhibitors of ATXN expression; also: nearly all actives have a fitted effect of over 55% in size
# Conditions: HEK-293 ATXN2-luciferase reporter, luminescence, 24 h; series mostly up to 57 µM
# Outline: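 ATXN2-luciferase reporter cells (luciferase flanked by upstream and downstream ATXN2 gene portions) were treated 24 h at 37 °C with compounds at up to 57 uM. SteadyGlo luminescence gave expression; GF-AFC fluorescence gave viability.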
# Potency is read from the fitted curve at half-maximal effect.
Compound,Potency,"activity change, negative = inhibition"
CC1(C)OC[C@@H](COC(=O)CCc2ccc(OC[C@@H](O)CNCCNC(=O)N3CCOCC3)cc2)O1,inactive,
CC(C)CC[n+]1ccn(C2=C([O-])c3ccccc3C(=O)/C2=N\S(=O)(=O)c2ccccc2)c1,31.6 µM (active),
COc1cc(NC(=O)CN2CCN(S(=O)(=O)c3ccc(Br)cc3)CC2)cc(OC)c1,inactive,
COc1ccccc1-n1nnnc1SCC(=O)NC(=O)Cc1ccccc1,inactive,
O=C(CCC(=O)Nc1ccccc1)N/N=C/c1ccccc1F,,10.2% [at 11.3 µM]
COCCCN1CCC(NC(=O)c2cc(Cl)c(N)c3c2OCC3)CC1,inactive,
CCc1nc2c(OCc3ccc(C(=O)OC)cc3)cccn2c1N(C)C(=O)C(C)C,inactive,
O=C(OCC(O)CO)c1ccccc1Nc1ccnc2c(C(F)(F)F)cccc12 (centres undefined),inactive,
CCCS(=O)(=O)N1CCC(n2c(C(F)(F)F)nc3cccnc32)CC1,inactive,
O=C(CSc1cccc2cccnc12)N/N=C/c1cccnc1,22.4 µM (active),
O=C(NCCC1=CCCCC1)c1ccc2c(c1)N(Cc1ccccc1F)C(=O)c1ccccc1S2(=O)=O,inactive,
Cc1ccc(SCC(=O)Nc2ccc3oc(-c4ccccc4C)nc3c2)cc1,inactive,
O=C(NCc1ccccc1)C1CCN(S(=O)(=O)c2ccc3[nH]c(=O)ccc3c2)CC1,inactive,
Cc1ccc(S(=O)(=O)c2c(Nc3cccc(Cl)c3)sc(C(=O)c3ccc4c(c3)OCO4)c2N)cc1,inactive,
CCc1ccc2c(c1)NC(=O)C2(C)Cc1ccc(OC(F)(F)F)cc1 (centres undefined),25.1 µM (active),
O=c1c2ccccc2ncn1/N=C/c1ccccc1,inactive,
CCOC(=O)Cn1c(=O)n(-c2ccccc2OC)c2nc(-c3cccc(F)c3)nc(C(N)=O)c21,inactive,
Cc1nc2ccccc2nc(C)c1=NOCc1ccc(Cl)cc1Cl,inactive,
COc1ccc(Cc2nc3ccc(C(=O)NCc4ccccc4Cl)cc3o2)cc1,inactive,
CS(=O)(=O)N1CCN(C(=O)c2cc3ccccc3oc2=O)CC1,inactive,

Compound,Potency,"activity change, negative = inhibition"
CCCNC(=O)CCC(=O)N1Cc2ccccc2Oc2ncccc21,inactive,
NC(=O)C(=O)N/N=C/c1ccc([N+](=O)[O-])o1,inactive,
CCCCCCCCn1c2c(c(=N)c3c1CCC3)CCCC2,0.891 µM (active),
O=C(Nc1cccc(-c2cccc(Cl)c2)c1)C1CCN(C2CCC2)CC1,28.2 µM (active),
O=[N+]([O-])c1c(NCCO)cc(Sc2nc3ccccc3s2)c2nonc12,14.1 µM (active),
Cc1cc2nc(NC(=O)c3ccc(S(=O)(=O)N4CCOCC4)cc3)sc2cc1C,inactive,
CCOC(=O)c1c(C)[nH]c(C)c1S(=O)(=O)N1CCCC(C(=O)NCc2ccccc2Cl)C1 (centres undefined),inactive,
Cc1cccn2c(=O)c3cc(C(=O)NC(C)c4ccccc4)c(=N)n(CCCO)c3nc12 (centres undefined),inactive,
Cc1cccc(-c2nc(SCC(=O)Nc3cc(C)on3)c3c(=O)n(C)c(=O)n(C)c3n2)c1,inactive,
Cc1ccnc(NC(=O)C2CCN(S(=O)(=O)c3c(C)c(C)cc(C)c3C)CC2)c1,7.94 µM (active),
COc1ccc(-c2c(C)c3ccc(O)c(CN4CCCC4)c3oc2=O)cc1OC,inactive,
O=C(c1cccc(Cl)c1)N1CCN(CCc2ccncc2)CC1,inactive,
O=C(NC1CCCC1)C1CCN(C(=O)Nc2cccc(Cl)c2)CC1,inactive,
C[C@]12CCC3=C4CCC(=O)C=C4CC[C@@H]3[C@H]1CC[C@@]2(O)CC#N,inactive,
COC(=O)c1sc(NC(=S)NC(=O)c2ccc(C)cc2)nc1C,inactive,
COc1cccc(CNC(=O)C(=O)NCC(c2cccs2)S(=O)(=O)c2ccccc2)c1 (centres undefined),inactive,
Cc1ccc(C)c(N2CCN(C(=O)CCCCCn3c(=S)[nH]c4ccc(N5CCOCC5)cc4c3=O)CC2)c1,2.82 µM (active),
C=C1C(=CC=C2CCC[C@]3(C)[C@@H]([C@H](C)C=C[C@H](C)C(C)C)CC[C@@H]23)C[C@@H](O)C[C@@H]1O,inactive,
CC(C)Sc1oc(-c2cccs2)nc1S(=O)(=O)c1ccc(Cl)cc1,inactive,
CN(Cc1ccccc1)C(=O)c1cccc(C(=O)N(C)Cc2ccccc2)c1,inactive,

Compound,Potency,"activity change, negative = inhibition"
COc1ccc(C(C#N)=C2C=CC(=NO)c3ccccc32)cc1,inactive,
COc1cc(C=CC(=O)O)ccc1O,inactive,
O=C1CC(c2nnc(Cc3ccc(Cl)cc3)o2)CN1c1ccccc1 (centres undefined),inactive,
O=C(NC1CCCC1)C1c2ccccc2OCC(=O)N1CC(F)(F)F (centres undefined),inactive,
Cc1ccc(-n2ncc3c(=O)n(Cc4cccc(C(F)(F)F)c4)cnc32)cc1C,inactive,
CCCC(C(=O)OCCN(CC)CC)(c1ccccc1)c1ccccc1,31.6 µM (active),
CC1=CC(C)(C)Nc2ccc(OC(=O)C(Cc3ccccc3)N3C(=O)C4CCCCC4C3=O)cc21 (centres undefined),inactive,
Cc1ccc(-n2c(SCC(=O)Nc3cccc(F)c3)nc3c(oc4ccccc43)c2=O)cc1C,inactive,
CN(C)C(=O)c1cccc(-c2cnc3c(NC=O)cc(-c4ccc(F)cc4)cn23)c1,25.1 µM (active),
C/C(=N\NC(=O)c1ccccc1F)c1ccccn1,3.98 µM (active),
CC(=O)OC[C@@H]1O[C@@H](n2ccc(=O)[nH]c2=O)[C@H](OC(C)=O)[C@H]1OC(C)=O,inactive,
CCCCCn1c(=O)[nH]c2cc(C(=O)NCCN(C)CCCC)ccc2c1=O,inactive,
COc1cc(OC)c(NC(=O)c2cnc(N3CCCC3)nc2C)cc1Cl,inactive,
CCOC(=O)c1cc2c(=O)n3ccccc3nc2n(Cc2ccco2)c1=NC(=O)c1ccc(F)cc1,inactive,
CC(C)C[C@H]1CNC(=S)N1C[C@H]1CCCN1C[C@H](Cc1ccc(O)cc1)N1C[C@H](Cc2ccc(O)cc2)N(CC2CCCCC2)C1=S,28.2 µM (active),
CCc1ccc(Nc2nn3c(=O)c4cc5c(cc4nc3s2)OCO5)cc1,inactive,
Cc1c2cnn(-c3ccccc3)c(=O)c2c(C)n1C(C)C(=O)Nc1ccc(Br)cc1F (centres undefined),inactive,
COc1ccc(Cc2nnc(SC)[nH]c2=O)cc1,inactive,
Cc1nc(Nc2ccccc2C)c2cnn(C)c2n1,inactive,
